Bioassay records as filed in PubChem.
DAX1 StAR inh = DAX1 (NR0B1) inhibition, primary screen; HEK293T StAR-luciferase reporter, SF-1/DAX-1 repression relief; inhibition, % at 6.8 µM; actives 1.1% (n = 370,000); AID 652010;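 active = inhibition above the mean over all tested compounds plus 3 SD, cut at about 3.6% in these data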;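 note: 0% = DAX-1 cells with DMSO and 100% = cells lacking DAX-1 with DMSO; higher inhibition means more luminescence from relief of DAX-1 repression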
hcDAF12 agonist = activates DAF-12 receptor from parasite H. contortus; actives 1.4% (n = 370,000); activation, % at 6.8 µM; HEK293 hcDAF-12 lit1-tk-luc reporter, luminescence; 0% DMSO, 100% Δ7-dafachronic acid;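 active = activation above the mean of all tested compounds plus 3 SD, cut at about 5.5% in these data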;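 note: 100% = response to 3 µM Δ7-dafachronic acid high control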
hgDAF12 agonist = agonists of H. glycines DAF-12 nuclear receptor; actives 1.8% (n = 370,000); AID 687014; HEK293 GAL4-hgDAF12 UAS-luciferase reporter, agonist luminescence; normalized to butyrate control; activation, % at 6.8 µM;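 active = activation above a cutoff set at the mean of all screened compounds plus 3 SD, cut at about 10% in these data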;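 note: 0% = DMSO wells and 100% = sodium butyrate wells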
Wnt bcat act = activates Wnt/beta-catenin signaling in a reporter cell assay. activator, plate reader. activation, % at 9.35 µM. actives 1.2% (n = 300,000). AID 743398; in the data active = activation above about 30%, passing the limit was not always enough; inconclusive = no clear call, values can overlap the other calls;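 note: 0% = neutral control wells and 100% = positive control wells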
esBAF inh = inhibitors of esBAF chromatin remodeling in mouse ES cells; Bmi1-luciferase knock-in reporter, 24 h; 100% = twice the neutral-well signal; reporter increase, % at 12.5 µM; actives 2% (n = 350,000); in the data active = activation above about 40%; inconclusive = no clear call, values can overlap the other calls;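 note: 0% = median of the plate's neutral control wells and 100% = double that signal; a rise in the Bmi1 reporter signal indicates esBAF inhibition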
ssDAF12 agonist = S. stercoralis DAF-12 activation, primary screen | AID 652126 | activation, % at 6.8 µM | actives 1% (n = 370,000) | HEK293 ssDAF-12/GRIP1 lit1-tk-luc reporter, luminescence; % of 3 µM dafachronic acid response;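 active = activation above the mean over all tested compounds plus 3 SD, cut at about 0.9% in these data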;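 note: 0% = DMSO-only wells and 100% = 3 µM delta7-dafachronic acid wells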
LXR ag = counter-screen for hcDAF-12 agonists: agonists of human LXR-beta; shares compounds with hcDAF12 agonist; HEK293 Gal4-LXR tk-luc reporter, luminescence, 24 h; normalized: DMSO 0%, positive control 100%; activation, % at 6.8 µM; 3,400 tested, under 10 active;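 active = mean percent activation of the reporter above a cutoff set as the average over tested compounds plus their standard deviation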
Target sequence (P55055 whole entry, looked up, the tested form may be a part): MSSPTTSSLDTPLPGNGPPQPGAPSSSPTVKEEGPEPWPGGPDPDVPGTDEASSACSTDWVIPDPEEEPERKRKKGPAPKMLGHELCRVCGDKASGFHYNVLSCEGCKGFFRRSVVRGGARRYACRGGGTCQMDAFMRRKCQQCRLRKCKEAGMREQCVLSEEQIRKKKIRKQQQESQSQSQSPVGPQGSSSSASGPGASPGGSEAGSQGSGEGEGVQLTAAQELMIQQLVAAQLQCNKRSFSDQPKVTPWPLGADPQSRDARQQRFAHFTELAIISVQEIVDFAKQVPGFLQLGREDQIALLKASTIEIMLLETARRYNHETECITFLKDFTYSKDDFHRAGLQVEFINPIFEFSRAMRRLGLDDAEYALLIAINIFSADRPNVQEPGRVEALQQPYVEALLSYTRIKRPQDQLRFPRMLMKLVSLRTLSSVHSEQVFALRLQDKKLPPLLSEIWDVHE
hcDAF12 conf = hcDAF-12 agonism, confirmation assay; shares compounds with hcDAF12 agonist; activation, % at 6.8 µM; HEK293 hcDAF-12 lit1-tk-luc reporter, luminescence; % of Δ7-dafachronic acid response; actives 61% (n = 3,400);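 active = mean activation across triplicate tests above the threshold derived from the earlier primary screen, cut at about 5.5% in these data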;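 note: 0% = DMSO only wells and 100% = 3 µM Δ7-dafachronic acid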
Starred values were filed as active, the others as inactive; ? = inconclusive; . = not tested or not shown. This is a sample that favours compounds with a hit; in the whole collection about 4.2% have one here.

SMILES	DAX1 StAR inh	hcDAF12 agonist	hgDAF12 agonist	Wnt bcat act	esBAF inh	ssDAF12 agonist	LXR ag	hcDAF12 conf
CSc1ccccc1NC(=O)c1cc(CC(C)C)on1	2	7.5*	11*	6	31	0	0	4
C[C@@H]1CCCCO[C@H](CN(C)C(=O)c2ccncc2)[C@@H](C)CN([C@@H](C)CO)C(=O)c2cc(NC(=O)CCC(F)(F)F)ccc2O1	.	.	.	.	3	.	.	.
COc1ccccc1S(=O)(=O)N1CC[C@H]2[C@H](CO)Nc3ccc(-c4cccc(C#N)c4)cc3[C@H]21	.	.	.	.	-1	.	.	.
CO[C@@H]1CN(C)C(=O)c2ccc(NS(=O)(=O)c3cn(C)cn3)cc2OC[C@@H](C)N(C)C[C@H]1C	.	.	.	.	-4	.	.	.
CN1CCN(C(=O)Nc2ccccc2CC[N+](=O)[O-])CC1	1	13*	-1	-2	-4	0	0	4
O=C(COc1ccccc1[N+](=O)[O-])OCC(=O)N1CCC(Cc2ccccc2)CC1	0	7.6*	-1	0	.	-1	0	2
CCN=C1S/C(=C\c2cn(CC(=O)NCc3ccco3)c3ccccc23)C(=O)N1CC	-1	-4	-2	-9	15	-2	.	.
O=C(Oc1ccccc1/C=C\C(=O)c1cc2ccccc2o1)c1cccc(F)c1	0	11*	10	.	.	0	1	7.2*
O=C(C[C@@H]1CC[C@@H](NC(=O)CN2CCOCC2)[C@H](CO)O1)NCc1cccc(F)c1	.	.	.	.	-1	.	.	.
S=c1nc(-c2ccc(Br)cc2)[nH]c2ccccc12	1	7.3*	0	0	16	1	0	9.0*
COc1ccccc1NC(=O)c1oc2ccccc2c1C	-1	7.0*	9	.	47*	2.2*	0	6.7*
C[C@H]1CN([C@@H](C)CO)C(=O)c2cc(C3=CCCC3)cnc2O[C@H]1CN(C)Cc1ccccn1	.	.	.	.	-1	.	.	.
O=[N+]([O-])c1ccc(-c2nc(Nc3ccc(O)cc3)c3ccccc3n2)cc1	-1	3	5	-3	10	-1	.	.
CO[C@@H]1CN(C)C(=O)c2cc(NC(=O)NC(C)C)ccc2OC[C@@H](C)N(Cc2cncnc2)C[C@@H]1C	.	.	.	.	2	.	.	.
CC(C)Oc1ccc(C(=O)Nc2nc3ccccc3[nH]2)cc1	1	8.7*	2	-4	-89	0	0	-1
Cc1cccc2c(N=Nc3ccccc3)c(O)[nH]c12	2	14*	22*	45*	.	4.4*	2	21*
N/C(=N\OC(=O)c1cccc(Br)c1)c1ccc(Br)cc1	0	2	4	.	5	0	.	.
O=C(Nc1ccccc1)c1cnc2ccccc2n1	2	7.5*	11*	?	.	1.1*	1	7.4*
CC(C)NC(=O)N(C)C[C@H]1Oc2ccc(NC(=O)CCCCCC(=O)Nc3ccccc3N)cc2C(=O)N([C@H](C)CO)C[C@H]1C	.	.	.	.	-4	.	.	.
COc1ccc(CN(C)C[C@@H]2OCCCC[C@@H](C)Oc3ccc(NC(=O)C4CCCCC4)cc3C(=O)N([C@@H](C)CO)C[C@@H]2C)cc1	.	.	.	.	-3	.	.	.
COc1ccccc1C(=O)N/N=C/c1c[nH]c2ccccc12	0	7.0*	6	7	31	1.4*	0	6.3*
Cc1ccc(S(=O)(=O)CCC(=O)N(CCCN2CCOCC2)c2nc3ccccc3s2)cc1	3	3	6	1	15	0	.	.
Clc1ccc(-c2nc3ccccn3c2CN2CCCCC2)cc1	-2	-5	-9	-4	-5	-3	.	.
CC(=O)Nc1cccc2ccc(O)cc12	2	6.7*	-1	2	-4	-1	0	3
CC(C)c1ccc(NC(=O)[C@@H]2CCC(=O)N2C2OC(=O)c3ccccc32)cc1 (stereo partly specified)	3	7.4*	7	0	56*	0	0	5
SMILES	DAX1 StAR inh	hcDAF12 agonist	hgDAF12 agonist	Wnt bcat act	esBAF inh	ssDAF12 agonist	LXR ag	hcDAF12 conf
O=C(Oc1coc(CSc2ncccn2)cc1=O)c1ccc(Br)o1	0	1	1	-1	.	-1	.	.
COc1cccc(-c2cnc3c(c2)C(=O)N([C@H](C)CO)C[C@@H](C)[C@@H](CN(C)Cc2ccc(F)cc2)O3)c1	.	.	.	.	0	.	.	.
Fc1ccc(F)c(C2=NNC(=Nc3ccccc3F)SC2)c1	3	8.6*	13*	1	.	2.7*	1	8.1*
COc1cc(/C=C2\SC(=S)N(NC(=O)c3ccc(O)cc3)C2=O)ccc1O	0	-1	-3	2	.	-1	.	.
COc1cccc2c1C(=O)c1c(O)c3c(c(O)c1C2=O)C[C@@](O)(C(=O)CO)C[C@@H]3OC1CC(N)C(O)C(C)O1 (stereo partly specified)	-6	11*	-4	-10	.	7.3*	2	5
c1ccc(SCc2nc(-c3cccnc3)no2)cc1	0	7.3*	8	.	13	0	2	5.8*
Cc1noc(C)c1S(=O)(=O)Nc1ccc2c(c1)C(=O)N([C@@H](C)CO)C[C@H](C)[C@@H](CN(C)S(=O)(=O)c1ccccc1)OCCCC[C@@H](C)O2	.	.	.	.	-6	.	.	.
O=C(N/N=C/c1cc2ccccc2[nH]1)c1ccccc1Cl	0	6.6*	6	0	22	0	0	4
CC(C)NC(=O)Nc1ccc2c(c1)C(=O)N(C)[C@@H]1CC[C@H](CC(=O)Nc3ccccc3)O[C@H]1CO2	.	.	.	.	-4	.	.	.
Cc1c(N=C2NN=C(c3c[nH]c4ccccc34)CS2)c(=O)n(-c2ccccc2)n1C	-1	7.0*	2	-1	.	0	0	2
COc1ccccc1-c1nnc(NC(=O)C(C)SC2=NCCS2)s1 (stereo unspecified)	2	1	10	16	1	-1	.	.
NC(=O)C1CCCN(C(=S)Nc2cccc3ccccc23)C1 (stereo unspecified)	1	7.7*	2	1	6	0	0	0
O=C(NCC1CCCO1)c1ccc[nH]1 (stereo unspecified)	0	0	-1	0	-5	-1	.	.
Cn1cccc1C(=O)C(=O)Nc1cccc(Cl)c1Cl	1	6.6*	6	.	63*	0	1	12*
CCNC(=O)C[C@H]1CC[C@H]2[C@@H](COc3ccc(NC(=O)Nc4ccc(F)cc4)cc3C(=O)N2C)O1	.	.	.	.	0	.	.	.
Cc1cc(NC(=O)C2Oc3ccccc3OC2C)no1 (stereo unspecified)	0	7.0*	2	6	.	0	0	2
CC(C)c1ccc(/C=N/NC(=O)c2ccccn2)cc1	3	8.3*	10	19	.	1.0*	2	10*
COc1ccc(-c2cc(C(=O)OCC(=O)c3c(N)n(C)c(=O)n(C)c3=O)c3ccccc3n2)cc1	0	1	4	2	.	-2	.	.
O=C(CNC(=O)c1ccccc1)OCc1nc2ccccc2s1	0	7.5*	8	-4	.	1.0*	0	6.4*
